Common to all, as to assay: NCI-60 one-dose screen, 48 h (100 = growth as untreated, 0 = no growth, -100 = all killed)
Holding throughout (settings): 10 µM unless noted

Test [1] concerns HCT-15 colon.
Test [2] has as its system HT29 colon.
Test [3] concerns SNB-75 CNS.
Test [4] has as its system SNB-19 CNS.
Test [5] deals with U251 CNS.
Test [6] concerns PC-3 prostate.
Test [7] deals with SK-MEL-5 melanoma.
Test [8] concerns UACC-62 melanoma.
The test system of test [9] is LOX IMVI melanoma.
Test [10] has as its system SK-MEL-28 melanoma.
Test [11] relates to SK-MEL-2 melanoma.
Test [12] deals with EKVX NSCLC.
Test [13] relates to SN12C renal.
Test [14] has as its system UO-31 renal.
Test [15] has as its system TK-10 renal.
The subject of test [16] is ACHN renal.
Test [17] concerns CAKI-1 renal.
The subject of test [18] is A498 renal.
Test [19] has as its system CCRF-CEM leukemia.
Test [20] deals with MOLT-4 leukemia.

This is part of a sample that, as a whole, favours compounds with a hit. Of some 83,000 tested, about 20% had one in any assay.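 Treatment: one concentration, 48 hours, 96-well format. Scoring: percent growth, with anything below 10 considered active.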 Values without a mark were called inactive. The source made the active and inactive calls.

The text below walks through data of PubChem BioAssay (NCI).

For the compound `COC(=O)[C@@H](Cc1c[nH]c2ccccc12)NC(=O)[C@H](Cc1ccccc1)NCc1ccncc1`, the growth in test [1] was 110%; in test [2] it was 87.5%; in [3], 93%; in [4], 93.3%; in test [5], 92.7%; in [6], 78.5%. The growth in [7] is 102%; in test [8], 95.3%; in [9], 95%; in test [10] it was 122%; in test [11], 77.7%; in test [12] it was 103%. The growth was 100% in [13]; 71.9% in test [14]; 98.1% in test [15]; 109% in test [16]; 91.9% in test [17]; 100% in test [18]. In addition, the growth in test [19] is 90.3%; in [20], 92.5%.
Turning to `CN1CCN(Cn2nc(-c3cc(Cl)cc(Cl)c3Cl)oc2=S)CC1`, the growth in test [1] was 99.5%; in test [2], 102%; in [3], 80.9%; in [4], 95.4%; in test [5], 97.5%; in test [6], 92.1%. Also, the growth is 101% in test [7]; 99.7% in [8]; 93.8% in test [9]; 110% in test [10]; 95.3% in test [11]; 102% in [12]. Further, the growth in test [13] is 93.9%; in test [14], 138%; in test [15] it was 110%; in [16], 98.1%; in [17], 59.5%; in [18], 95%. Further, the growth in test [19] is 272%; in test [20], 122%.
Regarding `COc1ccc(Nc2nccc(Nc3ccc4[nH]ncc4c3)n2)cc1`, the growth was 6.21% (active) in test [1]; 12.1% in [2]; 65.8% in [3]; 59.7% in [4]; 35.5% in [5]; 13.5% in test [6]. Further, the growth is 1.85% (active) in [7]; 38.6% in test [8]; 19% in [9]; 65.8% in test [10]; 29.8% in [11]; 50.9% in test [12]. Besides, the growth is 43.4% in [13]; 15.9% in test [14]; 19.3% in test [15]; 29.2% in test [16]; 38.3% in test [17]; 36.5% in test [18]. In addition, the growth is -1.69% (active) in test [19] and 1.45% (active) in [20].
As to `CCN=c1sc2c(n1NC(=O)c1cc3ccc1CCc1ccc(cc1)CC3)C(=O)c1ccccc1C2=O`, the growth in test [1] was -68.1% (active); in test [2], 49%; in test [3], -98.2% (active); in test [4] it was -74.3% (active); in [5], -81.5% (active); in [6], -2.79% (active). Also, the growth in test [7] is -96.9% (active); in test [8] it was -54% (active); in test [9] it was -83.9% (active); in test [10], -81.2% (active); in [11] it was -40.6% (active); in test [12] it was -61.3% (active). Further, the growth is -91.2% (active) in [13]; -73.1% (active) in test [14]; 88.6% in [15]; -90.2% (active) in test [16]; 8.85% (active) in test [17]; 51.6% in [18]. The growth is -16% (active) in test [19] and -32.8% (active) in test [20].
Take `CCCC1Cc2cc(-n3nc(C)c4c3CC(C)(C)CC4=O)cc(NC3CCC(O)CC3)c2C(=O)N1` (stereo not given): the growth is 26.1% in test [1]; 11.6% in test [2]; 66.6% in test [3]; 50% in test [4]; 41.5% in test [5]; 42.8% in [6]. In addition, the growth is 40.7% in [7]; 6.33% (active) in [8]; 5.91% (active) in test [9]; 31.5% in test [10]; 48.7% in [11]; 62.8% in test [12]. Besides, the growth in test [13] is 38%; in [14] it was 28.9%; in test [15], 38.2%; in test [16], 29.3%; in test [17] it was 30.4%; in test [18] it was 37.6%. The growth in [19] is 35%; in test [20] it was 16.8%.
Consider `COc1cc2c(c(OC)c1OC)CCC(c1cccc(C(=O)Nc3ccc([N+](=O)[O-])cc3)c1)O2` (stereo not given), for which the growth in test [1] is 54.5%; in test [2], 64%; in test [3], 66.7%; in test [4], 56.7%; in [5], 57.7%; in [6], 27.1%. Also, the growth was 15.4% in [7]; 31.4% in test [8]; 52.9% in test [9]; 61.9% in test [10]; 43% in test [11]; 55.4% in test [12]. The growth was 51.1% in [13]; 29.3% in test [14]; 57.8% in test [15]; 40.7% in test [16]; 50.5% in [17]; 25.5% in [18]. Besides, the growth is 15.1% in [19] and 4.06% (active) in [20].
Regarding `CCNc1nc(-c2ccc(Cl)c(OC)c2)c(-c2ccnc(NCCNS(=O)(=O)c3ccc(Cl)cc3)n2)s1`, the growth in test [1] was 16.7%; in test [2], 5.01% (active); in test [3], 46.1%; in test [4], 34.2%; in [5], 17.3%; in [6], 9.83% (active). Further, the growth in test [7] is 13.5%; in [8], 24.6%; in test [9], 13.9%; in [10], 32.3%; in test [11], -30% (active); in test [12], 34.9%. Moreover, the growth in test [13] is 36.1%; in [14], 40.8%; in test [15], 22.5%; in [16], 33.7%; in test [17] it was 30.4%; in test [18], 18.6%. Moreover, the growth was 21.4% in test [19] and 11.2% in test [20].
`Cc1cc(C(=O)Nc2cc(Nc3ncccc3-c3ncnc4nc[nH]c34)ccc2F)cc(C(C)(C)C#N)c1`: the growth is 42.7% in test [1]; 24.1% in [2]; 79.5% in test [3]; 61.8% in test [4]; 51.1% in test [5]; 57.8% in test [6]. For the same compound, the growth in [7] was 27.1%; in test [8], 3.75% (active); in test [9] it was -9.5% (active); in test [10], 10.9%; in test [11], 8.76% (active); in test [12], 56%. Also, the growth in test [13] is 50.6%; in test [14], 10.1%; in [15] it was 60.8%; in test [16], 30.5%; in [17], 25.1%; in [18] it was -22.8% (active). Also, the results for the growth in test [19] and in test [20] were 42.4% and 53.2%, respectively.
